NS1 inh: influenza NS1 inhibition. Potency, µM (doses to about 46.1 µM), for inactives: top-dose activity, positive = more growth. actives 0.4% (n = 270,000). AID 2326; also: potency is read from the fitted curve at half-maximal effect; actives are rising curves; nearly all actives have a fitted effect of over 50% in size
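In this qHTS, NS1 from influenza A is expressed in budding yeast, where it slows growth. Cells are switched from glucose to 2% galactose medium (pH 6.0, -URA), treated with compound, and growth recovery is read at OD600.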
SARS PLpro yeast: SARS-CoV PLP inhibition in yeast | actives 0.19% (n = 330,000) | Potency, µM (highest dose often 32.9 µM), for inactives: top-dose activity, positive = growth rescue, usual class: activators | S. cerevisiae expressing SARS-CoV PLpro, growth rescue | AID 485353; also: potency is read from the fitted curve at half-maximal effect; 0% is about no effect; nearly all actives have a fitted effect of over 55% in size
Pf growth 48h: inhibits P. falciparum growth in the first generation, 48 h. P. falciparum luciferase growth in erythrocytes, 48 h. Potency, µM (top dose mostly 28.7 µM), inactives show top-dose activity change, negative = inhibition, usual class: inhibitors. actives 5.9% (n = 310,000). AID 504832; active = well fitted inhibition curve with a large enough effect; inconclusive = small, poorly fitted or top-dose-only effect, or another doubt; inactive = no such curve, though single readings can be large or run the other way; also: potency is read from the fitted curve at half-maximal effect; % is scaled to controls: 0 for no effect and ±100 for the full control effect
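Read-out is firefly luciferase luminescence from an integrated reporter in P. falciparum, so falling signal marks reduced parasite growth. Infected erythrocytes were at 2% hematocrit and 0.1% parasitemia (final) in Albumax-supplemented RPMI 1640.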
Shiga inhibitor: Shiga toxin inhibition | Vero cells, Shiga toxin protein synthesis inhibition reporter | actives 9.2% (n = 290,000) | AID 2315 | inhibition, % at 38.7 µM; in the data active = inhibition mostly above about 28%, no sharp cut-off; inactive = mostly below about 43%; also: 0% is about no effect
Pf growth 96h: inhibits malaria parasite growth, 96 h; actives 6.9% (n = 320,000); Potency, µM (top dose mostly 28.7 µM), for inactives: at the top dose activity change, negative = inhibition, usual class: inhibitors; P. falciparum luciferase reporter growth, 96 h; AID 504834; active = well fitted inhibition curve with a large enough effect; inconclusive = small, poorly fitted or top-dose-only effect, or another doubt; inactive = no such curve, though single readings can be large or run the other way; also: potency is read from the fitted curve at half-maximal effect; % is scaled to controls: 0 for no effect and ±100 for the full control effect
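Plates of compound plus infected erythrocytes (2% hematocrit, 0.05% parasitemia final) incubate 96 hours, 37 C, 5% CO2. Detection reagent added; reduced luminescence from the parasites' luciferase reporter flags inhibition.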
Cycloheximide cs: counter-screen for Shiga toxin inhibitors: cycloheximide protein synthesis inhibition | actives 12% (n = 300,000) | cell reporter, cycloheximide protein synthesis inhibition counterscreen | max response, %; in the data active = max response mostly above about 13%, no sharp cut-off; inactive = mostly below about 14%; also: read at 38.3 µM for the half of the compounds with a filed dose; 0% is about no effect
* hit, by the source's call. Only some compounds are listed: those with a hit (about 21% of all), similar ones and a draw of the others. Unless noted, calls follow the shape of the full dose curve.

Results for CCC1(CC)NC(=O)N(CC(=O)OCC(=O)c2ccccc2OC)C1=O ?
SARS PLpro yeast: -1%; Pf growth 48h: 11%; Pf growth 96h: 31%

What do the screens show for `O=[N+]([O-])c1ccccc1/C=N/N1CCN(Cc2ccccc2)CC1`?
NS1 inh: -22%; SARS PLpro yeast: 8%; Pf growth 48h: -8%; Pf growth 96h: inconclusive; Cycloheximide cs: 45*

How did C=CCn1c(-c2ccc(S(=O)(=O)N3CCOCC3)cc2)csc1=Nc1ccccc1 do in these assays?
NS1 inh: 9%; SARS PLpro yeast: -4%; Pf growth 48h: inconclusive; Shiga inhibitor: -8; Pf growth 96h: 12µM*; Cycloheximide cs: -2

Results for COc1ccc(/C(C)=N/NC(=O)CNC(=O)/C=C\c2ccccc2)c(OC)c1 ?
NS1 inh: -5%; SARS PLpro yeast: -5%; Pf growth 48h: 9%; Shiga inhibitor: 17; Pf growth 96h: 32%; Cycloheximide cs: 5

How did COc1ccc(/C(C)=N/Nc2cccc(C(=O)O)c2)cc1OC do in these assays?
SARS PLpro yeast: 4%; Pf growth 48h: inactive; Shiga inhibitor: 187*; Pf growth 96h: 193%; Cycloheximide cs: 104*

How did COc1cc(/C=N/NC(N)=S)ccc1OCC(=O)N1CCOCC1 do in these assays?
NS1 inh: 3%; SARS PLpro yeast: -4%; Pf growth 48h: 23%; Shiga inhibitor: -15; Pf growth 96h: 100%; Cycloheximide cs: -8

What do the screens show for `Cc1ccc(C(=O)/C=C/c2cc(C#N)n(C)c2C)cc1`?
NS1 inh: -1%; SARS PLpro yeast: -4%; Pf growth 48h: -22%; Shiga inhibitor: 80*; Pf growth 96h: -5%; Cycloheximide cs: 35*

Results for O=C(OCc1ccc(F)cc1)c1ccc2ccccc2n1 ?
SARS PLpro yeast: -1%; Pf growth 48h: 18%; Shiga inhibitor: 46*; Pf growth 96h: 0%; Cycloheximide cs: 25*

Results for Cc1csc(NC(=O)CSc2[nH]c(=O)ncc2C)n1 ?
SARS PLpro yeast: -1%; Pf growth 48h: 49%; Pf growth 96h: 38%

What do the screens show for `O=C(c1ccccc1)c1cccc(NC(=O)c2ccco2)c1`?
NS1 inh: -107%; SARS PLpro yeast: -8%; Pf growth 48h: 31%; Shiga inhibitor: 60*; Pf growth 96h: inconclusive; Cycloheximide cs: 24*

How did COc1ccc(NC(=O)N2CCN(c3ccc([N+](=O)[O-])cc3)CC2)cc1 do in these assays?
NS1 inh: 2%; SARS PLpro yeast: -1%; Pf growth 48h: -2%; Shiga inhibitor: -14; Pf growth 96h: inconclusive; Cycloheximide cs: -5

How did O=[N+]([O-])c1ccc(N/N=C/c2cccnc2)cc1 do in these assays?
NS1 inh: -54%; SARS PLpro yeast: -15%; Pf growth 48h: -21%; Shiga inhibitor: 41*; Pf growth 96h: inconclusive; Cycloheximide cs: 33*

Results for Cc1nc2ccc(NC(=O)c3ccc(Cl)s3)cc2s1 ?
NS1 inh: 5%; SARS PLpro yeast: -2%; Shiga inhibitor: 77*; Pf growth 96h: 35%; Cycloheximide cs: 15

What do the screens show for `CCCNC(=O)c1ccc(CNc2c(N3CCC(C(=O)OCC)CC3)c(=O)c2=O)cc1`?
NS1 inh: 6%; SARS PLpro yeast: 4%; Pf growth 48h: inconclusive; Shiga inhibitor: -15; Pf growth 96h: 4%; Cycloheximide cs: 10

How did Cc1cc(Nc2cccc(Cl)c2)c2ccccc2n1 do in these assays?
NS1 inh: -23%; SARS PLpro yeast: 1%; Pf growth 48h: inconclusive; Shiga inhibitor: -6; Pf growth 96h: 8%; Cycloheximide cs: 1

How did CN1CCCN(C(=O)c2ccc(Br)s2)CC1 do in these assays?
NS1 inh: 6%; SARS PLpro yeast: -3%; Pf growth 48h: 10%; Shiga inhibitor: -9; Pf growth 96h: -5%; Cycloheximide cs: -3

What do the screens show for `Clc1ccc(/C=N/NC(=Nc2ccccc2)c2ccccn2)c(Cl)c1`?
NS1 inh: -52%; SARS PLpro yeast: 0%; Pf growth 48h: 33%; Shiga inhibitor: 124*; Pf growth 96h: -38%; Cycloheximide cs: 41*

What do the screens show for `Clc1ccc(C2=C3CCCCn4c(-c5ccccc5)c[n+](c43)C2)cc1`?
NS1 inh: inconclusive; SARS PLpro yeast: -2%; Pf growth 48h: 10µM*; Shiga inhibitor: -5; Pf growth 96h: inconclusive; Cycloheximide cs: -2

What do the screens show for `CCSc1cnn(-c2ccccc2)c(=O)c1SCC`?
NS1 inh: -6%; SARS PLpro yeast: -3%; Shiga inhibitor: 11; Pf growth 96h: 27%; Cycloheximide cs: 1

How did CC(=O)Oc1ccc2ccccc2c1C(NC(=O)C(C)C)c1cccc([N+](=O)[O-])c1 (centres undefined) do in these assays?
NS1 inh: -6%; SARS PLpro yeast: 2%; Pf growth 48h: 1.9µM*; Shiga inhibitor: -13; Cycloheximide cs: -2

Results for CCCCn1c(N2CCC(Cc3ccccc3)CC2)nc2c1c(=O)[nH]c(=O)n2C ?
NS1 inh: -79%; SARS PLpro yeast: -24%; Pf growth 48h: 9.3µM*; Shiga inhibitor: -4; Pf growth 96h: inconclusive; Cycloheximide cs: -3

What do the screens show for `Nc1c(-c2ccccc2Cl)cnn1-c1cccc([N+](=O)[O-])c1`?
NS1 inh: -74%; SARS PLpro yeast: -5%; Pf growth 48h: 61%; Shiga inhibitor: 48; Pf growth 96h: inconclusive; Cycloheximide cs: 18

What do the screens show for `Cc1ccc(NC(=O)CCNS(=O)(=O)c2ccc(OC(F)(F)F)cc2)c(O)c1`?
NS1 inh: 7%; SARS PLpro yeast: 1%; Pf growth 48h: 20%; Shiga inhibitor: -14; Pf growth 96h: 12%; Cycloheximide cs: 1

What do the screens show for `Cc1ccc(OCC(=O)NN=C2C3CC4CC(C3)CC2C4)cc1`?
SARS PLpro yeast: -1%; Pf growth 48h: inconclusive; Pf growth 96h: inconclusive

What do the screens show for `O=C1CCCN2N=C(SCC(=O)Nc3ccc(Cl)cc3)SC2=N1`?
NS1 inh: -11%; SARS PLpro yeast: 0%; Pf growth 48h: -13%; Shiga inhibitor: 11; Pf growth 96h: 10µM*; Cycloheximide cs: -3

Results for COc1ccc(NC(=O)CN(C)C(=O)c2cc3c(s2)CCC(C)C3)cc1 (centres undefined) ?
NS1 inh: -51%; SARS PLpro yeast: -5%; Pf growth 48h: -14%; Shiga inhibitor: 19; Pf growth 96h: -8%; Cycloheximide cs: 14*

What do the screens show for `Cc1ccc(NC2=C/C(=N/S(=O)(=O)c3cccs3)c3ccccc3C2=O)cc1`?
NS1 inh: inconclusive; SARS PLpro yeast: -14%; Pf growth 48h: inconclusive; Shiga inhibitor: 145*; Pf growth 96h: 4%; Cycloheximide cs: 48*

What do the screens show for `C[C@@H](N)C(=O)O`?
Pf growth 48h: 17µM*; Pf growth 96h: 19%
